Bioassay records deposited in PubChem by several laboratories.
NALP1 yeast inh: NALP1 inflammasome inhibitors in reconstituted yeast, colorimetric, S. cerevisiae, triplicate retest; S. cerevisiae NALP1/ASC/caspase-1 growth, X-gal OD620, 72 h; inhibition, % at 10 µM; AID 2071, 2009; hit rate 0.61% among 280,000; in the data active means inhibition mostly above about 24%, no sharp cut-off; inactive means mostly below about 32%
TIM10 inh: growth inhibitors of isogenic TIM10 control yeast, primary screen, counter-screen for tim10-1 yeast inhibitor project, luminescence, uHTS | hit rate 1.4% among 330,000 | inhibition, % at 10 µM | S. cerevisiae TIM10 strain growth, BacTiter-Glo luminescence, 24 h;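 active means inhibition of 40% or more at the single tested concentration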;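 further: wild-type TIM10 isogenic control strain grown at permissive 25 °C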
SKKanGAS inh: S. pyogenes SKKanGAS growth inhibitors in kanamycin, primary screen, streptokinase expression inhibitor project, SKKanGAS strain, BacTiter-Glo luminescence | 6 h | inhibition, % at 7.5 µM | hit rate 1.3% among 300,000 | AID 1662, 2009;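 active means mean replicate score, as percent of positive control median, at least 50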;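 further: strain carries kanamycin resistance gene driven by streptokinase promoter and grows in 40 µg/ml kanamycin; loss of luminescence reflects streptokinase promoter inhibition or plain growth inhibition; 0% = median of DMSO wells and 100% = positive control at its reference dose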
tim23-1 inh: growth inhibitors of tim23-1 mutant yeast, primary screen, luminescence, uHTS | S. cerevisiae tim23-1 growth, BacTiter-Glo luminescence, 24 h | inhibition, % at 20 µM | hit rate 1.3% among 330,000 | AID 463212, 2010;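 active means growth inhibition of the mutant yeast at or above 50%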;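 further: temperature-sensitive mutant grown at 25 °C; plate controls were DMSO-treated mutant yeast for no effect and medium wells lacking yeast for full effect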
tim10-1 inh: growth inhibitors of tim10-1 mutant yeast, primary screen, luminescence, uHTS; S. cerevisiae tim10-1 ts strain growth, BacTiter-Glo, 24 h; inhibition, % at 20 µM; hit rate 2.2% among 330,000; AID 463190, 2010;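 active means inhibition of at least 40%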;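 further: mutant grown at 25 °C; 0% = DMSO wells with yeast and 100% = wells holding no yeast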
NALP3 yeast inh: NALP3 inflammasome inhibitors in reconstituted yeast, primary screen, luminescence, uHTS. Yeast reconstituted NLRP3/ASC/caspase-1, beta-gal luminescence, 24 h. inhibition, % at 10 µM. hit rate 0.39% among 330,000. AID 2825, 2010;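 active means inhibition of 50% or more; inactive means inhibition below 50%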;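 further: plate controls were induced DMSO wells for no effect and uninduced yeast grown without galactose for full effect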
NALP3 confirm: NALP3 inhibitors retested in yeast, confirmation, luminescence, single concentration; shares compounds with NALP3 yeast inh; yeast expressing human NALP3; inhibition, % at 10 µM; hit rate 81% among 1,300; AID 435006, 2010; in the data active means inhibition above about 48%
Casp1-ASC yeast: CASP1-PYCARD signaling inhibition in yeast, confirmatory test, counterassay for NLRP3 inhibitor program, one-dose | shares compounds with NALP3 yeast inh | AID 488784, 2010 | hit rate 66% among 1,000 | inhibition, % at 10 µM | yeast expressing Caspase-1-ASC, luminescence counter screen
NALP3 yeast rt: NALP3 inhibitors in yeast, repeat test, confirmation, luminescence, single concentration, retest. shares compounds with NALP3 yeast inh. yeast expressing human NALP3, luminescence read-out. inhibition, % at 10 µM. hit rate 53% among 1,000. AID 488794, 2010
tim10-1 confirm: growth inhibitors of tim10-1 mutant yeast, confirmation, single concentration, luminescence, S. cerevisiae. inhibition, % at 20 µM. shares compounds with tim10-1 inh. S. cerevisiae tim10-1 ts strain growth, BacTiter-Glo, 24 h. hit rate 56% among 7,400;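 active means inhibition of yeast growth at or above a set limit in either of two repeat tests at 20 µM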;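 further: tim10-1 mutant grown at permissive 25 °C to find synthetic lethal compounds; 0% = DMSO yeast wells and 100% = medium wells without yeast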
TIM10 conf: growth inhibitors of wild-type TIM10 yeast, confirmation, counter-screen for tim10-1 synthetic lethality project, single concentration, luminescence, S. cerevisiae | shares compounds with TIM10 inh | S. cerevisiae tim10 strain growth, BacTiter-Glo luminescence, 24 h | inhibition, % at 10 µM | hit rate 63% among 4,600 | AID 463215, 2010;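 active means inhibition of yeast growth at or above a set limit in either of two replicates at 10 µM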;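 further: this counterscreen used the strain with wild-type TIM10; 0% = yeast with DMSO and 100% = medium wells lacking yeast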
tim23-1 confirm: tim23-1 mutant yeast growth inhibitors, confirmation, luminescence, single concentration | shares compounds with tim23-1 inh | S. cerevisiae tim23-1 growth, BacTiter-Glo luminescence, 24 h | inhibition, % at 20 µM | hit rate 83% among 4,400 | AID 463218, 2010;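 active means inhibition above about 39% in either of two replicate wells at 20 µM, limit read from the data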;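 further: temperature-sensitive tim23-1 mutant grown at 25 °C; 0% = DMSO wells with yeast and 100% = medium wells without yeast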
* = called active by the depositor; . = no result given; ! = repeats disagree. A selection: hits, their analogues and other compounds. The true share with any hit is near 4.9%. Unless noted, no stated cut-off is given here; in the data, active means inhibition above about 50%; inactive means the rest.

SMILES | NALP1 yeast inh | TIM10 inh | SKKanGAS inh | tim23-1 inh | tim10-1 inh | NALP3 yeast inh | NALP3 confirm | Casp1-ASC yeast | NALP3 yeast rt | TIM10 conf | tim23-1 confirm | others
COc1ccc(CCNc2oc(-c3ccccc3OC)nc2C#N)cc1OC | 40 | 1 | 3 | 33 | 1 | 17 | . | . | . | . | .
c1ccc(COc2ccccc2CNC23CC4CC(CC(C4)C2)C3)cc1 | -2 | 4 | 0 | -68 | -1 | 4 | . | . | . | . | .
COc1ccc(-c2cc(=O)c3ccccc3s2)cc1 | 5 | 42* | 20 | 52* | 29 | 66* | 66* | 54* | 66* | 44* | 54*
CCc1ccc(NC(=O)c2nc(S(=O)(=O)Cc3ccccc3)ncc2Cl)cc1 | 12 | -1 | 46 | 66* | -105 | 60* | 73* | 54* | 66* | . | 22
O=c1ccc2ccc(OCc3ccccc3)cc2o1 | 20 | -8 | -1 | 35 | 31 | -12 | . | . | . | . | .
CC1CCCC(C)N1C(=O)c1cc(-c2ccco2)on1 (stereo unspecified) | 4 | 17 | -1 | 11 | 4 | 3 | . | . | . | . | .
CCN(CC(=O)NCc1cccs1)C(=O)c1ccc(NS(=O)(=O)c2ccc(C(C)=O)cc2)cc1 | . | -3 | 11 | -5 | -17 | 2 | . | . | . | . | .
CCCCCCCCCCCCCCCC[N+](C)(C)CCN(Cc1ccc(OC)cc1)c1ncccn1 | . | 95* | . | 93* | 97* | 52* | 21 | . | . | 99* | 96* | tim10-1 confirm=98*
C[C@H](CO)N1C[C@H](C)[C@@H](CN(C)C(=O)Nc2ccccc2)Oc2ccc(NS(=O)(=O)c3cn(C)cn3)cc2C1=O | . | -4 | . | -6 | -6 | -9 | . | . | . | . | .
FC(F)(F)c1cccc(Cc2noc(CN3CCCC(CN4CCCC4)C3)n2)c1 (stereo unspecified) | 14 | 5 | 9 | 13 | -8 | 21 | . | . | . | . | .
CC(C)c1ccc(NC(=O)C2=NNC(=O)CC2)cc1 | 8 | 12 | -14 | -10 | -20 | 12 | . | . | . | . | .
COc1ccc(-c2csc(NC(=O)c3ccccc3F)c2C(=O)O)cc1 | 21 | 75* | 16 | 85* | 81* | 81* | 94* | 91* | 81* | 72* | 86* | tim10-1 confirm=75*
c1ccc2c(c1)oc1c(Nc3ccc4c(c3)OCCO4)ncnc12 | -3 | 5 | -5 | 10 | 16 | 12 | . | . | . | . | .
CC1(C)CC(=O)c2cnc(N3CCc4ccccc4C3)nc2C1 | -10 | 16 | -4 | 71* | 55* | 62* | 43 | 6 | 25 | . | 52* | tim10-1 confirm=53*
O=C(Nc1cccc(F)c1)c1ccc2c(c1)OCO2 | -3 | 50* | 2 | 42 | 19 | 65* | 65* | 68* | 62* | 6 | .
CC1CCCC(NC(=O)COC(=O)c2cc(=O)[nH]c3ccccc23)C1C (stereo unspecified) | . | -4 | . | -5 | -4 | 16 | . | . | . | . | .
O=C(/C=C/c1cccc(Cl)c1)c1nc2ccccc2[nH]1 | 10 | 58* | 17 | 15 | 50* | 92* | 85* | 99* | 93* | 63* | . | tim10-1 confirm=41*
Cc1cccc(C(=O)O/N=C(\N)Cc2cccc3ccccc23)c1 | 32 | 77* | 9 | 81* | 43* | 53* | 65* | 48 | 64* | 84* | 64* | tim10-1 confirm=30*
Cc1ccc(NC(=O)c2ccccc2)cc1C | . | 46* | . | 59* | 20 | 52* | 75* | 40 | 42 | 23 | 64*
Cc1ccc2nc(N/N=C\c3ccc([N+](=O)[O-])o3)nc(-c3ccccc3)c2c1 | -5 | 1 | 100* | 67* | 23 | 57* | 44 | 43 | 33 | . | 14
C/C(=N\NC(=O)c1ccc(Cl)cc1)c1ccccn1 | 36* | 22 | 87* | 50* | 6 | 72* | 85* | 94* | 83* | . | 45*
c1cncc(-c2noc(-c3cccc4ccccc34)n2)c1 | -17 | 23 | 8 | 16 | 31 | -11 | . | . | . | . | .
O=C(Nc1nc2ccc(Br)cc2s1)c1ccco1 | 18 | 13 | -4 | 33 | 25 | 26 | . | . | . | . | .
CC1CCN(S(=O)(=O)c2ccc(C(C)C)cc2)CC1 | -64 | 23 | -8 | 28 | 28 | 46 | . | . | . | . | .
O[C@@H]1[C@@H](O)C=C2CCN3Cc4cc5c(cc4[C@H]1C23)OCO5 (stereo partly specified) | . | 90* | . | 76* | 88* | 64* | 79* | 60* | 58* | 89* | 77* | tim10-1 confirm=84*
SMILES | NALP1 yeast inh | TIM10 inh | SKKanGAS inh | tim23-1 inh | tim10-1 inh | NALP3 yeast inh | NALP3 confirm | Casp1-ASC yeast | NALP3 yeast rt | TIM10 conf | tim23-1 confirm | others
O=C1NC(=Nc2ccccc2)S/C1=C\c1cccs1 | . | 31 | 5 | 65* | 24 | 56* | 30 | . | . | . | 72*
CC(C)CCOc1cccc(OCC(=O)Nc2ccncc2)c1 | 36 | 56* | -22 | 37 | 17 | 66* | 78* | 86* | 60* | 50* | .
CCSc1nncn1/N=C/c1ccc(OC)c(OC)c1 | . | -11 | -5 | -5 | -4 | 0 | . | . | . | . | .
Cn1c(/C=C/N(Cc2ccccc2)c2ccccc2)c([N+](=O)[O-])c(=O)n(C)c1=O | -25 | 13 | 8 | 15 | 22 | -117 | -22 | . | . | . | .
O=C1Nc2ccccc2/C1=C\C(=O)c1ccccc1 | 20 | 82* | -2 | 88* | 52* | 28 | . | . | . | 93* | -43 | tim10-1 confirm=52*
NNc1nc(-c2ccccc2Cl)c2cc(Br)ccc2n1 | 11 | 41* | 20 | 57* | 49* | -1 | . | . | . | 30* | 43* | tim10-1 confirm=37*
